Consider 8 compounds from ChEMBL document CHEMBL3988442, “University of Dundee, Small-Polar-MMV Screening Library” (2021).

For some of these results: Potency and affinity values are given separately.

What all share (parameters): scale not given: direction of the effect not stated beside the values
Experiment [1] addresses Protein translocase subunit SecA (Escherichia coli (strain K12)) (UniProt P10408). As to the kind of experiment: Assay to Identify E. coli SecA ATPase Inhibitors. The settings on record: 30 µM. Format: functional.
The target in experiment [2] is T1, Ubiquitin-activating enzyme e1, putative (Leishmania donovani (strain BPK282A1)) (UniProt E9BSI1).
T1 sequence (whole entry): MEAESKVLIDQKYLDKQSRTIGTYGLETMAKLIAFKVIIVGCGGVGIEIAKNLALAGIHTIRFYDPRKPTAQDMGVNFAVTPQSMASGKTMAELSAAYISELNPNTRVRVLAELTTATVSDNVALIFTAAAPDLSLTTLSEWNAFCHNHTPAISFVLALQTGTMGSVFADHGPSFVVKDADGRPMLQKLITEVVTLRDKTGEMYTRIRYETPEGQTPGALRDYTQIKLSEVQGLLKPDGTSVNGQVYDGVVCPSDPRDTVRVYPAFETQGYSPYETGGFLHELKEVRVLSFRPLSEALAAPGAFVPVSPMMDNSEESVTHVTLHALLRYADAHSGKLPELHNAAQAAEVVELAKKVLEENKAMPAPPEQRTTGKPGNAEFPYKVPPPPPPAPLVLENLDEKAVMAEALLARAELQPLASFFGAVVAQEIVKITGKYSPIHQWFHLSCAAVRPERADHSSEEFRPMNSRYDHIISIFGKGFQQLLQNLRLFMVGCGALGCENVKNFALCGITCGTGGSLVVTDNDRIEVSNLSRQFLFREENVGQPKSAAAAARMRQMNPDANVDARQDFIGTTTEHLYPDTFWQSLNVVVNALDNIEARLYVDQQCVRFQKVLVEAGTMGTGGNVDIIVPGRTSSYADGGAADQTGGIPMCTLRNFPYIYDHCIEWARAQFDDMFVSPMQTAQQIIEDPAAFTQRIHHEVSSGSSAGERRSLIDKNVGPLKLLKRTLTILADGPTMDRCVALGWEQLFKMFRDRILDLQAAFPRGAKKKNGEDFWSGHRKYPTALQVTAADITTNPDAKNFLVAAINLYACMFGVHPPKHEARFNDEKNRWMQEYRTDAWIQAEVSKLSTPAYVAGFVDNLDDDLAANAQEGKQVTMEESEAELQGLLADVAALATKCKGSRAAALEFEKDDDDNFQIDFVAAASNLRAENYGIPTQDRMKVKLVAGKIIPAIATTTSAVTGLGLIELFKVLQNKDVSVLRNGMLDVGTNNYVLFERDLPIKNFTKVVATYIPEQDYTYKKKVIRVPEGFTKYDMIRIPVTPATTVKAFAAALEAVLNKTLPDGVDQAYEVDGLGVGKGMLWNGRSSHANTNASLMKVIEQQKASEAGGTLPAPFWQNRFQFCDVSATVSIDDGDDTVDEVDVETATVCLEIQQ
Briefly: Leishmania donovani Ubiquitin Activating Enzyme (LdE1). Format: functional. The note with it: 30 µM.

The target of experiment [3] is AMP-activated protein kinase, AMPK (Homo sapiens) (UniProt P54646+O43741+P54619+Q9UGJ0+Q9Y478+Q13131+Q9UGI9). As to the kind of experiment: AMP-dependent Kinase enzyme assay. An in vitro enzyme assay that detects ADP turnover that is directly proportional to AMPK activity. This uses naive AMPK that is activated during the assay with MK-8722. The experiment is classed as functional. The note with it: 30 µM.

The target in experiment [4] is Sialic acid-binding Ig-like lectin 9 (Homo sapiens) (UniProt Q9Y336). Briefly: Hs-Siglec9 ALPHAscreen SOP 20170721. The note with it: 10 µM. In general terms: In Alpha technology, singlet oxygen from a donor bead excites a nearby acceptor bead.
A further experiment concerns Trypanosoma cruzi. As to the kind of experiment: Trypanosoma cruzi phosphomannomutase and mannose-1-phosphate guanylyltransferase assay. The experiment is classed as functional. The note with it: 10 µM.
Experiment [5] deals with T2, Arginase-2, mitochondrial (Homo sapiens) (UniProt P78540).
T2 sequence (whole entry): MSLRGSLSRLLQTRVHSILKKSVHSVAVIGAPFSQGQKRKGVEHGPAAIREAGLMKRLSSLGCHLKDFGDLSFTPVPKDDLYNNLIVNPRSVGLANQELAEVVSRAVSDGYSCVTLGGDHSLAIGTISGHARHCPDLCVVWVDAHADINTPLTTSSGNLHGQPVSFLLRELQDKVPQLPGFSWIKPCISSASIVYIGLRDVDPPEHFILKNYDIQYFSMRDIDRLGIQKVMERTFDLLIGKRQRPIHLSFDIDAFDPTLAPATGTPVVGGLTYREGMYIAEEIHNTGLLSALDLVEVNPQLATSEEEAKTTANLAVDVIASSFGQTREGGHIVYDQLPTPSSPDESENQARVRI
Briefly: in vitro enzyme assay to detect the production of urea directly proportional to the activity of Arginase II. Also: in the data most compounds retested in dose-response had high values. Format: functional. The settings on record: 33.3 µM.

Experiment [6] deals with T3, Proteasome subunit beta (Trypanosoma cruzi) (UniProt O96673).
T3 sequence (whole entry): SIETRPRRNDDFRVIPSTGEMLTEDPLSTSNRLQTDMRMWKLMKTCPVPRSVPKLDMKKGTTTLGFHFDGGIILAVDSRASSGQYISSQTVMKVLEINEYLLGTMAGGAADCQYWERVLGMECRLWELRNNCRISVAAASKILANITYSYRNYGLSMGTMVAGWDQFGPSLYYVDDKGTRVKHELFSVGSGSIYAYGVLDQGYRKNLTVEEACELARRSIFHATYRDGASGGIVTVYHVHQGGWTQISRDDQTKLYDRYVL
Briefly: Trypanosoma cruzi proteasome chymotrypsin-like activity (TcProtChymo) assay. Also: in the data most compounds retested in dose-response had high values. The experiment is classed as functional. The settings on record: 9.37 µM.

The next experiment is filed under the species Homo sapiens. As to the kind of experiment: To identify inhibition of the IFN signalling (Jak-Stat) pathway via expression of an eGFP reporter gene under the control of an IFN-stimulated response element (ISRE) containing MxA promoter. Format: functional. The settings on record: 30 µM.
In experiment [7] the target is T4, Tyrosyl-tRNA synthetase, putative (Trypanosoma cruzi (strain CL Brener)) (UniProt Q4DSP6).
T4 sequence (whole entry): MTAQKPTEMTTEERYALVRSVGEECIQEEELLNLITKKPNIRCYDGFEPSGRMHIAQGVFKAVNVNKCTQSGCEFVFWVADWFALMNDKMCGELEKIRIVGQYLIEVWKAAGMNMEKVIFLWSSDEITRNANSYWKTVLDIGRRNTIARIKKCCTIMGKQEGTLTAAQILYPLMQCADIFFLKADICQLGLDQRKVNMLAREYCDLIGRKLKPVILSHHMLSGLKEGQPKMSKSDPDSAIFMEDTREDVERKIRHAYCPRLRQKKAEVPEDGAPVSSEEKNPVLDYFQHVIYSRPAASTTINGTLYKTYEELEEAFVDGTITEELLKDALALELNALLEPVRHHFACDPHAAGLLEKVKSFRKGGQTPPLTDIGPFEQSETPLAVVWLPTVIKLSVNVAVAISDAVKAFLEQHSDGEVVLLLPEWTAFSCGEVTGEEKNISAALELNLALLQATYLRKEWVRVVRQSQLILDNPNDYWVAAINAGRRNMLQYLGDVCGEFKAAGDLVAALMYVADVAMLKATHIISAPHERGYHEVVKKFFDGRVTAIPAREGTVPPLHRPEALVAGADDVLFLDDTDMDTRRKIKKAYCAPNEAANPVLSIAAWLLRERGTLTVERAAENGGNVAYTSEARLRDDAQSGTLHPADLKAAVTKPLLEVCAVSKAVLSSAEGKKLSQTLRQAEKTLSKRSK
As to the kind of experiment: Trypanosoma cruzi tyrosyl tRNA synthetase (TcYRS) _High Tyrosine SOP. Also: in the data most compounds retested in dose-response had high values. Format: functional. The note with it: 30 µM.

For experiment [8], the target named is T4, Tyrosyl-tRNA synthetase, putative (Trypanosoma cruzi (strain CL Brener)). Briefly: Trypanosoma cruzi tyrosyl tRNA synthetase (TcYRS) SOP. Format: functional. The settings on record: 30 µM.
The target of experiment [9] is Chromo domain-containing protein 1 (Saccharomyces cerevisiae (strain ATCC 204508 / S288c) (Baker's yeast)) (UniProt P32657). Briefly: ScCHD-1 Enzyme Inhibition Assay. Also: in the data most compounds retested in dose-response had high values. The settings on record: 30 µM. The experiment is classed as functional.
Chain of Chromo domain-containing protein 1 (Saccharomyces cerevisiae (strain ATCC 204508 / S288c) (Baker's yeast)) (P32657 whole entry, the tested form may be a part): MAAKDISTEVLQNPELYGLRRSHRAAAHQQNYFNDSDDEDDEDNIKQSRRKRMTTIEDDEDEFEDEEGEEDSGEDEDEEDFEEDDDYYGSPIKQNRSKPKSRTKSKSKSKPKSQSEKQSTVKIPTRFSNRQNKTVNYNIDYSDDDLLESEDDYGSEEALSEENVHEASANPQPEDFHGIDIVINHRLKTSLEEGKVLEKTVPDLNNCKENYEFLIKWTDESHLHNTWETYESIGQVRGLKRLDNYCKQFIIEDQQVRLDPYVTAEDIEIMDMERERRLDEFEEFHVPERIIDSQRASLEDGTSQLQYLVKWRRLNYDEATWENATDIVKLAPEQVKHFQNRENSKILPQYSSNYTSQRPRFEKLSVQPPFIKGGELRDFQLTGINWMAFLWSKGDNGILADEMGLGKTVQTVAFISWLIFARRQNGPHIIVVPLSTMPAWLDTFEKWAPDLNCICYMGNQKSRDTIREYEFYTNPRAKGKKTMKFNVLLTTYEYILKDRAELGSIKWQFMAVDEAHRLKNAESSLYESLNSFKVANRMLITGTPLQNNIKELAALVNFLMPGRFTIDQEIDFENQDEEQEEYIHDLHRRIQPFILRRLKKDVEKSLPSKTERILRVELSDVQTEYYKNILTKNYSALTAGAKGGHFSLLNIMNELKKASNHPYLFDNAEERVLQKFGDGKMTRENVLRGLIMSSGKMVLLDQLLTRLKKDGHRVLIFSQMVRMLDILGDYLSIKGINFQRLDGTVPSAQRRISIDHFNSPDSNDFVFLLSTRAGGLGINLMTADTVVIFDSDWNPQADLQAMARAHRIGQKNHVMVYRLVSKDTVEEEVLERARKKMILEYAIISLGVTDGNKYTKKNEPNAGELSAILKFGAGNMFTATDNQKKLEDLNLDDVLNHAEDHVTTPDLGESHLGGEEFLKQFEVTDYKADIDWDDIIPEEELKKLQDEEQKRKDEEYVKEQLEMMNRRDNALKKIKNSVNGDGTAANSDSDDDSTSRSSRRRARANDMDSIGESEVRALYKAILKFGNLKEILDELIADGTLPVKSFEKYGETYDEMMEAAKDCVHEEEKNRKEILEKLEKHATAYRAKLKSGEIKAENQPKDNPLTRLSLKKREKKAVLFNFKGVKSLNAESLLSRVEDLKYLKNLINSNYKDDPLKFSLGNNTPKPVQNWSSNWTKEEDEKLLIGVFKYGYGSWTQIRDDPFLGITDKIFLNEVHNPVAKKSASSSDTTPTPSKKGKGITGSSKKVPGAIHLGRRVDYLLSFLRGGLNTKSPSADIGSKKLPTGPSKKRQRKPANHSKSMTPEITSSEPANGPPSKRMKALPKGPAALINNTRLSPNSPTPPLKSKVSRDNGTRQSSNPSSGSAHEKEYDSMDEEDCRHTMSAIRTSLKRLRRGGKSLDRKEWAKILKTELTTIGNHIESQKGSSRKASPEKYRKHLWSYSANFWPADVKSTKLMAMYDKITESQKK

Chain of Sialic acid-binding Ig-like lectin 9 (Homo sapiens) (Q9Y336 whole entry): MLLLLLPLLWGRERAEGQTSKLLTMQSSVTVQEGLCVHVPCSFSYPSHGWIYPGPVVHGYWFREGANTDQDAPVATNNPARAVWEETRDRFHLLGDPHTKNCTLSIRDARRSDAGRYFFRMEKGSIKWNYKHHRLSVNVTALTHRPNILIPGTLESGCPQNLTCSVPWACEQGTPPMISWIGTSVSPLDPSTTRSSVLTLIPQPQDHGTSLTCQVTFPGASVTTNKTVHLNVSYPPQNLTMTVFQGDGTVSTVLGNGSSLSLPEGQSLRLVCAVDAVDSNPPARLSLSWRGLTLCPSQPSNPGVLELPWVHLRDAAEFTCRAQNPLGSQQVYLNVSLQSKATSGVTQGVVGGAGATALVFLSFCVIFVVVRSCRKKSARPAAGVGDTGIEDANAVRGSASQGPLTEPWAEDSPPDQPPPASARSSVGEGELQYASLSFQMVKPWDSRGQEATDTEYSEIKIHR
Chain of Protein translocase subunit SecA (Escherichia coli (strain K12)) (P10408 whole entry): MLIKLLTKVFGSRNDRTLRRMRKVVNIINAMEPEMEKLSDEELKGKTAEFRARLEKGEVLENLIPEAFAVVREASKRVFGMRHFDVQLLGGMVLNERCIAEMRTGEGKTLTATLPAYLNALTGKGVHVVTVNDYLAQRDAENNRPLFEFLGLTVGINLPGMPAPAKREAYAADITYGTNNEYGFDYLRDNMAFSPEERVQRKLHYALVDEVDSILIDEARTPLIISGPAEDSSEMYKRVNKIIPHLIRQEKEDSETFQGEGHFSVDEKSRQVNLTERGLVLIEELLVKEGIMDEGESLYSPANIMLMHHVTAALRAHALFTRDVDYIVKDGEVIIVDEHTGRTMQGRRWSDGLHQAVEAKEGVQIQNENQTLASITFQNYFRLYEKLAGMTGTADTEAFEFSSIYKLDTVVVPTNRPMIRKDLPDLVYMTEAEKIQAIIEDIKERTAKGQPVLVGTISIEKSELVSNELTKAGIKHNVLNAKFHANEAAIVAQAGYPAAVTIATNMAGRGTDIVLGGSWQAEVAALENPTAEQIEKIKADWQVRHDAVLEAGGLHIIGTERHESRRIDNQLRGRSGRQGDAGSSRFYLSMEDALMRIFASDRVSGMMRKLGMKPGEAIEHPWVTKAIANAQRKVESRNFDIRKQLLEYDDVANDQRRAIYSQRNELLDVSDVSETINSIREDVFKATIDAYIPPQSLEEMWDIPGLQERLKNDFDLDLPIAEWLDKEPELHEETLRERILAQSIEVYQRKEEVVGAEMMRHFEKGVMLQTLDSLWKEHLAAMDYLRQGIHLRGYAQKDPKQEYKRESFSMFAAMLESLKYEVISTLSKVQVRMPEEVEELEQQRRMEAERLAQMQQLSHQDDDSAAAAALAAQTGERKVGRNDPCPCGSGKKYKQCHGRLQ

As for `O=C(Cc1cccs1)NC1CCN(c2cccc(F)c2)CC1`, the Percent Effect in experiment [1] is -3.15%; in [2] it was 16.4%; in [3], 6.31%; in experiment [4], 18.6%; in the experiment on Trypanosoma cruzi it was 2.74%; in experiment [5] it was 7.27%. In addition, the Percent Effect in experiment [6] is 9.05%; in the experiment listed under Homo sapiens, -1.55%; in experiment [7], 5.38%; in [8], 15%; in experiment [9], 1.6%.
As to `CC(=O)N1CCC(c2ccnc(Nc3cnccn3)n2)C1` (stereo not drawn), the Percent Effect in experiment [1] is -0.594%; in experiment [2], 13.3%; in [3], 12.9%; in experiment [4] it was 1.15%; in the experiment with Trypanosoma cruzi, -4.72%; in experiment [5], -4.43%. The Percent Effect in experiment [6] was 5.73%; in the experiment filed under Homo sapiens, 5.13%; in experiment [7], 4.25%; in [8], 16.7%; in experiment [9] it was -5.82%.
As for `CCCNC(=O)Cn1cc(-c2ccccc2)cn1`, the Percent Effect in experiment [1] is -4.24%; in experiment [2], 8.86%; in experiment [3], 12.1%; in [4] it was -0.382%; with Trypanosoma cruzi it was -5.64%; in [5], -0.645%. The Percent Effect in experiment [6] was 4.97%; in the experiment listed under Homo sapiens, 8.94%; in [7], 2.08%; in [8] it was 7.59%; in experiment [9] it was -18.4%.
Take `CC(C)c1ncncc1C(=O)N1CCCN(Cc2cccs2)CC1`: the Percent Effect in experiment [1] was -1.81%; in experiment [2], 16.2%; in experiment [3] it was -2.92%; in experiment [4], -2.71%; in the experiment on Trypanosoma cruzi it was 8.08%; in experiment [5] it was -6.47%. Further, the Percent Effect in experiment [6] is 6.46%; in the experiment filed under Homo sapiens, 5.27%; in experiment [7] it was 6.93%; in experiment [8] it was 18.3%; in [9], -5.18%.
Consider `Cc1cccc2c1OCCC2NCc1c(C)nn(C)c1N(C)C` (stereo not drawn), for which the Percent Effect in experiment [1] is 1.41%; in [2], 18.4%; in experiment [3], -5.71%; in experiment [4] it was 0.779%; with Trypanosoma cruzi it was -3.95%; in experiment [5], 7.28%. Moreover, the Percent Effect in experiment [6] is 16.9%; in the experiment filed under Homo sapiens, 24.8%; in experiment [7] it was 1.47%; in experiment [8], 7.32%; in [9], -18.2%.
As for `Cc1cnn(CC2CN(Cc3cccc(C(=O)N(C)C)c3)CCO2)c1` (stereo not drawn), the Percent Effect in experiment [1] was -2.21%; in [2], 23.4%; in experiment [3] it was -1.81%; in [4], 0.495%; with Trypanosoma cruzi, 3.56%; in [5], -7.83%. For the same compound, the Percent Effect was 14.7% in [6]; 14.3% in the experiment listed under Homo sapiens; 7.77% in experiment [7]; 19.5% in experiment [8]; -9.57% in experiment [9].
Regarding `CN(CC1CCCO1)C1CCN(CCc2ccccn2)CC1` (stereo not drawn), the Percent Effect in experiment [1] is -1.45%; in experiment [2], 0%; in experiment [3] it was -5.1%; in [4], 7.51%; with Trypanosoma cruzi it was -1.95%; in experiment [5], 0.924%. The Percent Effect is -0.898% in experiment [6]; 7.31% in the experiment filed under Homo sapiens; 3.96% in experiment [7]; 1.22% in experiment [8]; 8.88% in experiment [9].
Regarding `Cc1ccc(NC2CCN(C(=O)c3cccn3C)CC2)nn1`, the Percent Effect in experiment [1] was -10.3%; in [2], 7.79%; in [3], -16.9%; in [4], 19.7%; in the experiment with Trypanosoma cruzi, 11.2%; in [5] it was 2.85%. The Percent Effect was 18.4% in experiment [6]; 26.6% in the experiment filed under Homo sapiens; 10.7% in experiment [7]; 24.4% in experiment [8]; -12.9% in [9].
